Drawing on PubChem BioAssay, this text covers growth inhibition, inhibition and outcome for 20 molecules.

Molecules are shown by their SMILES. A number with no mark means an inactive call. For some of these results: Measured potencies and affinities stand elsewhere. Calls of active or inactive are those of the source. Unless noted, no rule for the calls is given here.

Test [1] in a line: antimalarial activity against Dd2 strain (AID 2302;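 active = growth inhibition above 50% at the single 2 µM test dose, taken to imply half-maximal potency below 2 µM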;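 also: 0% = DMSO untreated growth and 100% = chloroquine plus artemisinin killed control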). The note with it: P. falciparum Dd2 in RBCs, LDH growth readout, 72 h; at 2 µM; hits give high values.
The nature of test [2]: human hepatoma cell viability loss – ATP luminescence, cytotoxicity control for P. falciparum antimalarial project, primary screen (AID 2303;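 active = inhibition above 50%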;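 also: 0% = DMSO wells and 100% = digitonin-killed cells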). The note with it: HepG2 viability, 24-48 h, at 10 µM, hits give high values.
Test [3] addresses L-lactate dehydrogenase (Plasmodium falciparum (isolate CDC / Honduras)) (UniProt Q27743). The test is described as follows: PfLDH activity inhibition – cell lysate, 3D7 strain, counter-screen for P. falciparum growth inhibition project (AID 2304).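 Also: 0% = vehicle and 100% = reference inhibitor.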 The note with it: P. falciparum 3D7 crude extract, LDH APAD/NBT absorbance; at 2 µM; hits give high values. A general note: The purpose of a counterscreen is to sort out artefacts and off-target activity.

A short description of test [4]: inhibition of 3D7 malaria parasite growth – strain 3D7 (AID 2306).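 Also: 0% = DMSO wells and 100% = chloroquine plus artemisinin control wells.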 Conditions: P. falciparum 3D7 erythrocytic growth, LDH absorbance, 72 h; at 2 µM; hits give high values.
The target of test [5] is Calcium-dependent protein kinase 1 (Plasmodium falciparum (isolate 3D7)) (UniProt P62344). In words: PfCDPK1 kinase inhibitors, biochemical, TCAMS library (AID 1159585; cut-off not given, nearly all actives have IC50 up to about 0.98 µM;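 also: inhibitors leave more ATP so luminescence rises with inhibition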). Conditions: recombinant PfCDPK1, Kinase-Glo ATP depletion luminescence. (In general: Kinase-Glo measures the ATP left after a reaction by luminescence.)
Calcium-dependent protein kinase 1 (Plasmodium falciparum (isolate 3D7)), sequence (P62344 whole entry, looked up): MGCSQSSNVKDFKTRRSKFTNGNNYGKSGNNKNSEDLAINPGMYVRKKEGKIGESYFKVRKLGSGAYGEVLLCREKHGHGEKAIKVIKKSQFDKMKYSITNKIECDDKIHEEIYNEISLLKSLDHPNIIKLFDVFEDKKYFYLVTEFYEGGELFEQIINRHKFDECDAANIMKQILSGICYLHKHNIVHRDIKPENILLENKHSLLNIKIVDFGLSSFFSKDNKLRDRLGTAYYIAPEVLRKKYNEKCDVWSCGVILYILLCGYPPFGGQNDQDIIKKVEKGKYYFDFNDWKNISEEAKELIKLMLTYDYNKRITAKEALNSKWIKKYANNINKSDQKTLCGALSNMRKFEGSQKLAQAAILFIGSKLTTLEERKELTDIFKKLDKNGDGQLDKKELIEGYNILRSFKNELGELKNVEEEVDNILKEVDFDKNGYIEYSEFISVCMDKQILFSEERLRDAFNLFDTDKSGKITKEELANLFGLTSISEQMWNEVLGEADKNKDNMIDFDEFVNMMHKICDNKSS
For test [6], the target named is Plasmodium falciparum protein kinase 6 (PK6, PF3D7_1337100) (UniProt Q8IDW1). In words: PfPK6 kinase inhibitors, biochemical, TCAMS library (AID 1159586). Conditions: recombinant PfPK6, Kinase-Glo ATP depletion luminescence.
Plasmodium falciparum protein kinase 6 (PK6, PF3D7_1337100), sequence (Q8IDW1 1-305): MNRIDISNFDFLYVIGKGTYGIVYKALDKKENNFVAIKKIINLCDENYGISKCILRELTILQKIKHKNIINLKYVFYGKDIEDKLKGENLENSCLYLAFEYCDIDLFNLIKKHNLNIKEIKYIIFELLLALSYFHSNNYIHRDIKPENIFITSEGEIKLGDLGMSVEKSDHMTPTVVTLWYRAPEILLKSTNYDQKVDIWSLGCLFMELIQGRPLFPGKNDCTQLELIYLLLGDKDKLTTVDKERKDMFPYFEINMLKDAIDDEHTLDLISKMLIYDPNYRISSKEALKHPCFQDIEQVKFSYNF
Test [7] concerns the target Protein kinase 7 (PK7), Plasmodium falciparum 3D7 (PF3D7_0213400) (UniProt Q7YTF7). The test is described as follows: inhibition of Plasmodium PK7 catalytic activity – biochemical, TCAMS antimalarial set, Kinase-Glo luminescence (AID 1159587). The note with it: recombinant PfPK7, Kinase-Glo ATP depletion luminescence.
Test [8] deals with Calcium-dependent protein kinase 4 (Plasmodium falciparum (isolate 3D7)) (UniProt Q8IBS5). In words: PfCDPK4 kinase inhibitors, biochemical, TCAMS library (AID 1159588; cut-off not given, nearly all actives have IC50 up to about 0.91 µM). Conditions: recombinant PfCDPK4, Kinase-Glo ATP depletion luminescence.
Calcium-dependent protein kinase 4 (Plasmodium falciparum (isolate 3D7)), sequence (Q8IBS5 whole entry, looked up): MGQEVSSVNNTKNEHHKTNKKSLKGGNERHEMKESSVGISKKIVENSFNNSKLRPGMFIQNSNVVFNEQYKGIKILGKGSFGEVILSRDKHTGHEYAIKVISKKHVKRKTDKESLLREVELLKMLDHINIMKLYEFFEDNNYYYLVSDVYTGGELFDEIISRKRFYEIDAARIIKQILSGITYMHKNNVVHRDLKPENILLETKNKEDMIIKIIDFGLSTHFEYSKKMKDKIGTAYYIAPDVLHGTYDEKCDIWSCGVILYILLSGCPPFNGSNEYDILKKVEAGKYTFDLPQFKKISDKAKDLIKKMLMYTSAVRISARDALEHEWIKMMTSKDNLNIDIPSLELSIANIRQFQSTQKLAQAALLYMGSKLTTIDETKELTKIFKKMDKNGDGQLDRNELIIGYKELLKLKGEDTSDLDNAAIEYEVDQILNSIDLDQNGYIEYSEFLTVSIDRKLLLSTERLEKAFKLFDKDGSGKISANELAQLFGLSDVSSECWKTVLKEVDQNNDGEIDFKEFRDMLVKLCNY

L-lactate dehydrogenase (Plasmodium falciparum (isolate CDC / Honduras)), sequence (Q27743 whole entry, looked up): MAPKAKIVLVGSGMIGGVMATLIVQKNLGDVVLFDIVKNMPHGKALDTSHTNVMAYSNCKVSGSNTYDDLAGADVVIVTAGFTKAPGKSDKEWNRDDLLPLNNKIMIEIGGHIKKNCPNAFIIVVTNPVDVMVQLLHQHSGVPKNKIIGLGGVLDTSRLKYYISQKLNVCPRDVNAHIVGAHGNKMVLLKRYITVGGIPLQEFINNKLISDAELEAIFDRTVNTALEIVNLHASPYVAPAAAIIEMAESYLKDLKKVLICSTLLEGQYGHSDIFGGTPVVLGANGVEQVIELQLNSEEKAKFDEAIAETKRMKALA
Protein kinase 7 (PK7), Plasmodium falciparum 3D7 (PF3D7_0213400), sequence (Q7YTF7 1-343): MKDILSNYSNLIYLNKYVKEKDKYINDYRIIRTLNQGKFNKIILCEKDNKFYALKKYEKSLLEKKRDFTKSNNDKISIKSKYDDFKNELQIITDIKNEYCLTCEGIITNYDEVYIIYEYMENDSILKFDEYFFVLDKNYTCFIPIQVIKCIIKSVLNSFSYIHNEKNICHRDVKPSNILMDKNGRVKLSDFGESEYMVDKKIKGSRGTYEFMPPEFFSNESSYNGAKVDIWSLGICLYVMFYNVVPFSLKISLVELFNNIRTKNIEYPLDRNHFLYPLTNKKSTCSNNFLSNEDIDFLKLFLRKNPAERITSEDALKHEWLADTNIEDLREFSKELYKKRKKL

For `C=CCOC(=O)N1CCC(CNCc2ccc(-c3ccc(-c4nc5ccccc5[nH]4)s3)cc2)C1` (stereo not given), the results for the growth inhibition in test [1] and in test [4] were 76% (active) and 101% (active), respectively. Moreover, the figures for the inhibition in test [2] and in test [3] were 29% and -2%, respectively. Besides, the result in test [5], in test [6], in test [7] and in test [8] was inactive.

For the molecule `CC(C)(C)C(Cn1ccnc1)NCc1cn[nH]c1-c1ccc(-c2ccccc2)cc1` (stereo not given), the growth inhibition is 69% (active) in test [1] and 98% (active) in test [4]. The inhibition – broadly, the change of the read-out against control, counted positive when it falls – in test [2] is 15%; in test [3], -2%. In addition, the result in test [5], in test [6], in test [7] and in test [8] was inactive.

On to `O=C(NC1CC1)C1CCN(Cc2cc3ccccc3n2Cc2ccc(Cl)cc2)CC1`, for which the growth inhibition in test [1] was 96% (active); in test [4] it was 95% (active). The inhibition is 16% in test [2] and -1% in test [3]. The outcome in test [5], in test [6], in test [7] and in test [8] was inactive.

Take `C[C@@H](Nc1nc(NCc2ccccc2)c2sccc2n1)c1ccccc1`: the growth inhibition was 75% (active) in test [1] and 91% (active) in test [4]. In addition, the inhibition in test [2] is 31%; in test [3] it was -4%. Besides, the result in test [5], in test [6], in test [7] and in test [8] was inactive.

Turning to `CC(C)(C)C1CC(=O)C[C@@H]2C(=O)N(C3CCCCC3)C(=O)[C@H]12` (stereo not given in full), the figures for the growth inhibition in test [1] and in test [4] were 27% and 97% (active), respectively. Moreover, the inhibition in test [2] and in test [3] was -2% each time. Further, the result in test [5], in test [6], in test [7] and in test [8] was inactive.

Turning to `CN(C)C(=O)c1ccc(CN(Cc2ccc(OC(C)(C)C)cc2)Cc2ccc3c(c2)OCCO3)cc1`, the growth inhibition in test [1] was 96% (active); in test [4], 95% (active). Besides, the figures for the inhibition in test [2] and in test [3] were -5% and 1%, respectively. Moreover, the result in test [5], in test [6], in test [7] and in test [8] was inactive.

Turning to `CCN(CC1CCN(CC2(O)CCOCC2)CC1)c1cc(C)nc(Nc2ccc(Cl)cc2)n1`, the growth inhibition in test [1] was 99% (active); in test [4] it was 101% (active). For the same molecule, the inhibition is 34% in test [2] and -4% in test [3]. Moreover, the outcome in test [5], in test [6], in test [7] and in test [8] was inactive.

As for `COc1ccccc1CCNc1nc(C)cc(N[C@@H](CC(C)C)C(=O)Nc2ccccc2)n1`, the figures for the growth inhibition in test [1] and in test [4] were 76% (active) and 101% (active), respectively. The inhibition in test [2] was 16%; in test [3], -2%. The outcome in test [5], in test [6], in test [7] and in test [8] was inactive.

For the molecule `O=C(/C=C/c1ccc(Cl)c(Cl)c1)N1CCC(CCCN2CCC(c3c[nH]c4ccc(O)cc34)CC2)CC1`, the growth inhibition in test [1] is 99% (active); in test [4], 102% (active). Besides, the inhibition in test [2] was 60% (active); in test [3], 1%. Also, the outcome in test [5], in test [6], in test [7] and in test [8] was inactive.

Regarding `Fc1ccc2nc(-c3ccc(-c4ccc(CN5CCN(c6ccncc6)CC5)cc4)cc3)[nH]c2c1`, the growth inhibition in test [1] was 101% (active); in test [4], 102% (active). The figures for the inhibition in test [2] and in test [3] were 37% and 6%, respectively. Moreover, the result in test [5], in test [6], in test [7] and in test [8] was inactive.

Turning to `NC(=O)c1ccc(-c2ccc3ccnc(N)c3c2)cc1`, the figures for the growth inhibition in test [1] and in test [4] were 98% (active) and 101% (active), respectively. In addition, the inhibition in test [2] is 56% (active); in test [3] it was -2%. The outcome in test [5], in test [6], in test [7] and in test [8] was inactive.

Consider `CN1CCC(c2c[nH]c3ccc(NC(=O)Nc4ccc(-c5ccncc5)cc4Cl)cc23)CC1`, for which the growth inhibition in test [1] was 7%; in test [4], 100% (active). Further, the inhibition was 31% in test [2] and 7% in test [3]. Further, the result in test [5], in test [6], in test [7] and in test [8] was inactive.

As to `O=C(Nc1ccc(-c2ccccc2)cc1)Nc1cccc(Cn2ncc(N3CCNCC3)c(Cl)c2=O)c1`, the figures for the growth inhibition in test [1] and in test [4] were 59% (active) and 100% (active), respectively. The inhibition was 30% in test [2] and 5% in test [3]. The outcome in test [5], in test [6], in test [7] and in test [8] was inactive.

Take `Clc1ccccc1CNc1noc(-c2sccc2Br)n1`: the growth inhibition in test [1] was 93% (active); in test [4] it was 97% (active). Further, the inhibition in test [2] is 0%; in test [3], -7%. In addition, the result in test [5], in test [6], in test [7] and in test [8] was inactive.

Take `CCCOc1cc(O)c(-c2n[nH]c(C)c2Oc2ccccc2)cc1CC`: the growth inhibition was 46% in test [1] and 91% (active) in test [4]. The inhibition is -14% in test [2] and 1% in test [3]. The result in test [5], in test [6], in test [7] and in test [8] was inactive.

`N#Cc1cccc(Nc2cc(C(F)(F)F)nc(Nc3ccccc3)n2)c1`: the growth inhibition in test [1] was 17%; in test [4] it was 92% (active). For the same molecule, the values for the inhibition in test [2] and in test [3] were 7% and 5%, respectively. Moreover, the outcome in test [5], in test [6], in test [7] and in test [8] was inactive.

As for `COc1ccc2nccc([C@@H](O)CN3CCC(NCc4[nH]c5ccccc5c4F)CC3)c2c1`, the results for the growth inhibition in test [1] and in test [4] were 61% (active) and 102% (active), respectively. Also, the inhibition in test [2] is 19%; in test [3], 3%. Besides, the result in test [5], in test [6], in test [7] and in test [8] was inactive.

For the molecule `O=C(NCCc1ccccc1)N(Cc1ccc(-c2cccc(CN3CCNCC3)c2)cc1)C1CCN(Cc2ccccc2)CC1`, the figures for the growth inhibition in test [1] and in test [4] were 29% and 90% (active), respectively. Further, the inhibition in test [2] is 27%; in test [3] it was -1%. In addition, the outcome in test [5], in test [6], in test [7] and in test [8] was inactive.

Take `COc1c(Br)cc(Br)cc1-c1ccc(CN2CC3CCC2CC3)[nH]1`: the growth inhibition in test [1] is 100% (active); in test [4], 98% (active). The inhibition in test [2] is 91% (active); in test [3] it was -3%. Moreover, the outcome in test [5], in test [6], in test [7] and in test [8] was inactive.

Consider `O=C(NC1CCCCC1)c1ccc(O)c(-c2cccc(C(F)(F)F)c2)c1`, for which the results for the growth inhibition in test [1] and in test [4] were 87% (active) and 97% (active), respectively. In addition, the inhibition in test [2] was 8%; in test [3] it was 0%. The result in test [5], in test [6], in test [7] and in test [8] was inactive.
